22 molecules from PubChem BioAssay AID493170 (National Center for Advancing Translational Sciences (NCATS), 2011) can be followed below.

SMILES strings stand for the structures. Inconclusive results are not listed. Active and inactive are the calls of the source. Calls come from the whole dose curve; as a rule, active = well fitted inhibition curve with a large enough effect; inconclusive = small, poorly fitted or top-dose-only effect, or effect the other way; inactive = flat fitted curve, though single readings scatter.
% is set by controls: 0 for no effect and ±100 for the full control effect; potency is the fitted concentration of half-maximal effect.

The target of this assay is Ubiquitin carboxyl-terminal hydrolase 2 (Homo sapiens) (UniProt O75604). As to the kind of experiment: Ub-rhodamine 110 based assay for inhibitors Ubiquitin-specific Protease USP2a. Note: nearly all actives have a fitted effect of over 50% in size. Conditions: USP2a Ub-rhodamine110 cleavage, fluorescence; series mostly up to 38.3 µM; activity change, negative = inhibition: at the top concentration. A digest of the protocol: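 Kinetic fluorescence (485/531 nm) read each minute over 7 min after adding Ub-Rhod110 (150 nM final) to USP2a (5 nM final). The enzyme had 30 min RT exposure to compounds beforehand in Tris pH 8.0 buffer with CaCl2, CHAPS and beta-ME.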
Ubiquitin carboxyl-terminal hydrolase 2 (Homo sapiens), sequence (O75604 whole entry, looked up): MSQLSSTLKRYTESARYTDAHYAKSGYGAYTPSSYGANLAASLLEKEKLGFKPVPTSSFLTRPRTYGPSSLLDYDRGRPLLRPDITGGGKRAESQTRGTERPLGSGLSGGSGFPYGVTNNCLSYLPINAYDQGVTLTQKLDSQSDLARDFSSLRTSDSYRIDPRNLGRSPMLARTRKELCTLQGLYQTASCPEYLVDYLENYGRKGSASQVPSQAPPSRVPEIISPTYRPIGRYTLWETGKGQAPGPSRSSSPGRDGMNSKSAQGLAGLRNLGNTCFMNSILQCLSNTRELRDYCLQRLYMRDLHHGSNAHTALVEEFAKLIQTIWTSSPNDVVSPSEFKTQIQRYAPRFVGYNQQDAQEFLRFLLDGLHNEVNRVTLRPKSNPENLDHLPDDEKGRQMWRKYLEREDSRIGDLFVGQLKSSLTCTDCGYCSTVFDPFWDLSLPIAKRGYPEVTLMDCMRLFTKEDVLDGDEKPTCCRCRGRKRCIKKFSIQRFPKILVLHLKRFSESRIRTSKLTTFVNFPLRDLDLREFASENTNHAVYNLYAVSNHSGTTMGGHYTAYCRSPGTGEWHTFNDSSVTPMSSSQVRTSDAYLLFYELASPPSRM
For `CCCn1nnc(NC(=O)c2cccc(OCC(C)C)c2)n1`, the “activity change, negative = inhibition” value was -0.324% (inactive).

As to `Cc1nc2n(n1)CC(O)CS2` (configuration not stated), the “activity change, negative = inhibition” value was -3.3% (inactive).

For the molecule `COCc1cc(C)nc(OCC(=O)N/N=C\c2cc(C)n(-c3cccc(C(F)(F)F)c3)c2C)c1C#N`, the “activity change, negative = inhibition” value is -13.8% (inactive).

For the molecule `Cc1noc(NS(=O)(=O)c2ccc(N/C=C\C(=O)c3cccc4ccccc34)cc2)c1C`, the Potency is 10 µM (active).

With `O=C(C[n+]1ccc(C(=O)N/N=C/c2ccc(OCc3ccccc3)cc2)cc1)c1ccccc1`, the Potency was 8.91 µM (active).

In the case of `Cc1nc(N(C)C)c2sc(=S)n(C)c2n1`, the “activity change, negative = inhibition” value is -1.3% (inactive).

Consider `O=C1Nc2ccccc2SC(c2ccccc2)C1O` (configuration not stated), for which the Potency is 3.98 µM (active).

Regarding `CCc1cc2c(=O)c(-c3nc4ccccc4n3C)coc2c(CN2CCCCC2C)c1O` (configuration not stated), the “activity change, negative = inhibition” value is -20.5% (inactive).

With `CC(=O)Nc1ccc(NC(=O)C2CCCN(S(=O)(=O)c3ccc(Cl)cc3)C2)cc1` (configuration not stated), the “activity change, negative = inhibition” value is -9.2% (inactive).

Take `CC(C)CC(=O)Nc1cccc(-c2nc3ccccc3o2)c1`: the “activity change, negative = inhibition” value was 4.76% (inactive).

Take `Cc1cc2c(c(=O)n1CC1CCCO1)C(c1ccco1)C(C#N)=C(N)O2` (configuration not stated): the “activity change, negative = inhibition” value is 0.369% (inactive).

For the molecule `Cc1ccc(C)n1-c1cc(S(=O)(=O)N2CCOCC2)ccc1N1CCCC1`, the “activity change, negative = inhibition” value is -24.9% (inactive).

For the molecule `Cc1cccc(C)c1-n1cccc1/C=C1\SC(=S)N(c2cccc(C(=O)O)c2)C1=O`, the Potency is 7.94 µM (active).

With `Cc1cc(C)n(C(=O)c2cccc(S(=O)(=O)N3CCCC3)c2)n1`, the “activity change, negative = inhibition” value is 2.63% (inactive).

Consider `CCOC(=O)C(C)Sc1nnc(Cn2c(=O)sc3ccccc32)n1-c1ccccc1` (configuration not stated), for which the “activity change, negative = inhibition” value is -6.31% (inactive).

As to `O=C(Cc1ccc(S(=O)(=O)N2CCOCC2)s1)Nc1nc2c(s1)CCCC2`, the Potency is 6.31 µM (active).

Take `Fc1ccc(-c2nnn(Cc3nc4ccccc4s3)n2)cc1`: the “activity change, negative = inhibition” value was -19.1% (inactive).

As to `COc1ccc(C(=O)OCC(=O)c2c[nH]c3ccccc23)c(OC)c1`, the “activity change, negative = inhibition” value is -10.9% (inactive).

Regarding `COc1ccc(-c2[nH]ncc2/C=C(/C#N)C(=O)NC2CCCCC2)cc1`, the “activity change, negative = inhibition” value was -12.3% (inactive).

Turning to `CCO[C@H]1OC(C(=O)N2CCCCCCC2)=C[C@@H](c2ccc(C(F)(F)F)cc2)[C@@H]1CCCO`, the “activity change, negative = inhibition” value was -6.95% (inactive).

As for `O=C(NC1CCCC1)C1C2C=CC(C2)C1C(=O)N1CCOCC1` (configuration not stated), the “activity change, negative = inhibition” value is 2.69% (inactive).

For the molecule `COc1ccc(-n2c(=S)[nH]c3cc(C(=O)NCc4ccc(F)cc4)ccc3c2=O)c(OC)c1`, the “activity change, negative = inhibition” value is -19.6% (inactive).
